Over roughly 33,000 sequences, “E-score (-0.5 to 0.5)” has its median near -0.032; the highest 2% begin near 0.36. This excerpt belongs to a sample that is enriched for the highest values.
The sequences below were run against T1, Sko1 (UniProt Q02100) (assay: PBM E-score (8-mer binding enrichment) (E-score (-0.5 to 0.5)); higher = stronger / more preferred TF binding). Conditions: protein concentration: 200 nM; construct: GST-full length.
T1 sequence: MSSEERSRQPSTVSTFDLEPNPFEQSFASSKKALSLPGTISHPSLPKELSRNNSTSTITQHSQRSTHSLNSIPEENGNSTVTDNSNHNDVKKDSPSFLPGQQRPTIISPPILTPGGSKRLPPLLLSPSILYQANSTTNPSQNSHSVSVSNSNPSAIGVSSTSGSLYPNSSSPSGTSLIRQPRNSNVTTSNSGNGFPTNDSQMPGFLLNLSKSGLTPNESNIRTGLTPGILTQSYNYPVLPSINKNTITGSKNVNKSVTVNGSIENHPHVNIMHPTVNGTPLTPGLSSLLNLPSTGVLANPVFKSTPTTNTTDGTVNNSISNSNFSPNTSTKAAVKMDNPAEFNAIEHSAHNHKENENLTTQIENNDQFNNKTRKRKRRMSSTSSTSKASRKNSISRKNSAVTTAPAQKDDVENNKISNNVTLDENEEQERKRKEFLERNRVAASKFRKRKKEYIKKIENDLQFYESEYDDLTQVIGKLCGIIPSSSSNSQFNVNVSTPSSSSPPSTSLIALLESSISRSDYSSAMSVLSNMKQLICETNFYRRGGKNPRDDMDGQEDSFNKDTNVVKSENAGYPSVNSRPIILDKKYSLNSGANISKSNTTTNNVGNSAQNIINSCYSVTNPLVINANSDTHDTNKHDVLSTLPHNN
In short: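 Yeast transcription factors carrying a GST tag, as full-length proteins or DNA-binding domains, were produced by PURExpress in vitro transcription/translation. About 100-200 nM protein was applied to universal all-10-mer Agilent arrays, double-stranded by primer extension on fresh or once-stripped slides. Bound protein was detected with fluorescent anti-GST, and scans were normalised with masliner. The Universal PBM Analysis Suite gave each ungapped eight-base word, pooled with its reverse complement, an E-score, a modified Wilcoxon-Mann-Whitney statistic.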

Row | Sequence | PBM E-score
1 | ATCACTCC | -0.0415
2 | GACGTTGA | 0.269
3 | AAGGTTGT | 0.00278
4 | ACACTACG | 0.368
5 | GGAACGTA | 0.289
6 | CACGCAAG | 0.3
7 | CTACGTAG | 0.449
8 | CTAACGGA | 0.007
9 | ACGTCCAT | 0.39
10 | CGCTAAGA | 0.0374
11 | GAAGCTTC | -0.375
12 | AGTAGGAA | -0.0265
13 | CCCTACCA | -0.0655
14 | AGTCAGAC | -0.203
15 | CTTCAATA | 0.197
16 | CTCACGCA | 0.28
17 | ACTCGTCT | -0.0567
18 | AGCCCAGG | -0.331
19 | AGTACGTG | 0.365
20 | AGAGCAGC | -0.173
21 | CTTCGTCC | -0.226
22 | ATGATGAA | 0.321
23 | CCCACGCC | -0.127
24 | CACTTTGG | -0.0531
25 | ACGTGACA | 0.394

Row | Sequence | PBM E-score
26 | CCGAACTC | -0.125
27 | TGACAGAA | 0.141
28 | GACGTAGA | 0.42
29 | AGACTACG | 0.136
30 | ACGCTCAA | 0.0466
31 | GTTTAAGA | -0.0752
32 | GCGGAATA | 0.0622
33 | CATTCGTA | 0.317
34 | CCGTCACC | 0.101
35 | GTACGAAC | 0.284
36 | AGGTACAG | -0.145
37 | CGTGAATC | 0.13
38 | AATTACGT | 0.492
39 | TCAAACGA | 0.102
40 | ATACGTTC | 0.374
41 | ATTTTGGC | 0.11
42 | AGTATTTA | 0.164
43 | ACACGGAG | -0.13
44 | ACGGACTA | 0.0518
45 | ACAATACA | 0.0868
46 | ACTCGCCT | -0.196
47 | CCTACTTA | -0.00728
48 | CAACAACC | -0.0035
49 | CGTAAGCC | 0.203
50 | CAGCATGC | -0.0382

Row | Sequence | PBM E-score
51 | TAAACGTA | 0.42
52 | AGTAATCC | 0.0657
53 | ATTACATC | 0.403
54 | ACGTAACC | 0.469
55 | ACCACGGA | -0.247
56 | ACGTTCGG | 0.0529
57 | AGCGTAAG | 0.0565
58 | ATTTCGAA | 0.247
59 | CGACGTGC | 0.22
60 | CACACGCC | 0.0149
61 | GACGTGAA | 0.358
62 | CTCATAGA | 0.00332
63 | GGTCCCAC | -0.0859
64 | CGACGAAG | 0.00357
65 | CCACGTTA | 0.289
66 | AATGAGCG | 0.0936
67 | CGATCCGC | -0.0715
68 | GAGCAGGA | -0.112
69 | GTGCGCAA | 0.114
70 | ACGTCAAG | 0.444
71 | GAAATGGC | 0.00268
72 | ATGACCCG | -0.254
73 | ACCGTACA | 0.0593
74 | TCATTGAA | 0.146
75 | CTAGGGAG | -0.148

Row | Sequence | PBM E-score
76 | TTACGCAA | 0.466
77 | AGCACGAA | 0.169
78 | CGGACGTA | 0.353
79 | CAACGTCC | -0.0395
80 | CGTACGTA | 0.474
81 | ATGCTCGA | 0.00694
82 | ACATCACA | 0.313
83 | CCGACGAA | 0.144
84 | CTCGTCAA | 0.0618
85 | CCAGTACG | 0.215
86 | AGCGCCGC | -0.199
87 | AACTCACC | -0.0504
88 | AGAACGTA | 0.366
89 | AGGTCACC | -0.128
90 | AACGTTAC | 0.321
91 | TGCTTCCA | -0.067
92 | CATTGTTA | 0.108
93 | GCCGTACA | -0.148
94 | GCCGCTCC | -0.396
95 | ATGAAGGA | 0.0878
96 | GCCTTCCA | -0.222
97 | CTGACATC | 0.21
98 | ATTCATCG | -0.0686
99 | AACCCACC | -0.0866
100 | CCGCGTCC | -0.00078

Row | Sequence | PBM E-score
101 | ACGATTTA | 0.328
102 | AACAGAGG | -0.205
103 | ATTGACTA | -0.0436
104 | CCGCAACG | 0.0186
105 | ACGCAACC | 0.379
106 | AGGTCCAT | 0.0213
107 | TGATTCAA | 0.144
108 | ATGTACTG | -0.0689
109 | CATACGTA | 0.485
110 | ACCTCCGG | -0.282
111 | ATCTCTAC | 0.106
112 | ATCATGAA | 0.126
113 | ACGCGTAA | 0.382
114 | AACCAGAA | 0.0649
115 | ACCGTATA | 0.0367
116 | AACCCAGC | -0.247
117 | CTTTCATA | 0.257
118 | ACTGACGG | -0.104
119 | ACGTACGC | 0.453
120 | CAATTACC | 0.156
121 | ACGTTACA | 0.359
122 | CCGGCTCA | -0.162
123 | ACGTATAT | 0.453
124 | GTGATGTA | 0.397
125 | CCAAGTGC | -0.285

Row | Sequence | PBM E-score
126 | CCTCATGC | -0.142
127 | ACGTGAAC | 0.311
128 | AAAACCGG | -0.128
129 | ACGCAACA | 0.388
130 | CTTGAAGA | -0.132
131 | CTGCACTC | -0.16
132 | AGAACCAG | -0.306
133 | GGGACAAA | -0.0851
134 | ATTGTTAG | 0.0985
135 | CTTTGGAA | -0.0181
136 | AACCTTCT | -0.298
137 | CGTACTCC | 0.201
138 | GTCCGTAA | 0.00251
139 | CGTCACTA | 0.445
140 | AATACTTA | 0.178
141 | CTTCCTTC | -0.284
142 | GCACGTCA | 0.477
143 | ACTGAAGA | 0.0507
144 | AAATGATT | 0.263
145 | GGCCCAAC | -0.146
146 | TAGAGCCA | -0.278
147 | AGGACGCA | -0.117
148 | CCCGACGC | -0.148
149 | AGTGACTC | -0.0159
150 | ACTCGTAA | 0.345

Row | Sequence | PBM E-score
151 | ATCAGTCA | 0.119
152 | ACGTGTCG | 0.385
153 | GCCATCCC | -0.319
154 | CATACGCG | 0.246
155 | TCTACGCA | 0.32
156 | ACTTAGCG | 0.0634
157 | CCACGTGA | 0.339
158 | GGATGAAA | 0.033
159 | AGGTGTAT | 0.075
160 | CGTACGCA | 0.332
161 | TCGTATAA | 0.221
162 | TCAGAGAA | 0.00926
163 | TGACGAAA | 0.463
164 | TTACGAAA | 0.396
165 | GTTCGTGA | -0.0757
166 | ATTGACGC | 0.319
167 | GAAAGTGC | -0.11
168 | GAGAGCCA | -0.118
169 | CAGCCCTC | -0.334
170 | CGATTGGA | -0.0798
171 | AAACTGAG | -0.159
172 | GGTACGAA | 0.19
173 | ACCGTAAG | 0.123
174 | ATTTTACG | 0.383
175 | AGCAAAAC | 0.0756
